# Measurements taken from PubChem BioAssay AID1159580 (chemical genetic matrix, 2015).
# “And” between values parts separate entries of the source, which are not always exact repeats. Equal values may be shown once. Among all 5,500 compounds or so, about 2,000 (36%) were called active. Roughly 18% stayed inconclusive and do not appear here. Some of the results follow. Unmarked numbers belong to inactive results. Rule as the data show it: active = normalized growth mostly below about 0.91 (no sharp cut-off); inconclusive = no clear call, values can overlap the other calls; inactive = mostly above about 0.92.
# Test: chemical genetic growth profiling, strain panel (AID 1159580);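 also: tested at 20 µM; growth read once vehicle control cultures reached saturation at 30 °C; 1 = growth at the plate median or of vehicle wells; lower values mean less growth of the strain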
# Details: S. cerevisiae deletion strains, growth OD
smiles,measurement,setting,value
C[C@@H]1CC[C@@]2(OC1)OC1C(O)C3C4CC[C@H]5C[C@H](O[C@@H]6O[C@H](CO)[C@H](O[C@@H]7O[C@H](CO)[C@@H](O)[C@H](O[C@@H]8OC[C@@H](O)[C@H](O)[C@H]8O)[C@H]7O[C@@H]7O[C@H](CO)[C@H](O)[C@H](O[C@@H]8O[C@H](CO)[C@@H](O)[C@H](O)[C@H]8O)[C@H]7O)[C@H](O)[C@H]6O)[C@H](O)C[C@]5(C)C4CC[C@]3(C)C1[C@@H]2C (stereo partly specified),normalized growth,"locus YAL013W, strain DEP1, hits give low values",0.0526 (active)
same,normalized growth,"locus YAL021C, strain ccr4, hits give low values",0.988
same,normalized growth,"locus YAL026C, strain drs2, hits give low values",1.01
same,normalized growth,"locus YAL030W, strain snc1, hits give low values",1.02
same,normalized growth,"locus YBL061C, strain skt5, hits give low values",1.01
same,normalized growth,"locus YBR009C, strain hhf1, hits give low values",0.942
same,normalized growth,"locus YBR021W, strain FUR4, hits give low values",0.0876 (active)
same,normalized growth,"locus YBR023C, strain chs3, hits give low values",1.01
same,normalized growth,"locus YBR171W, strain sec66, hits give low values",0.986
same,normalized growth,"locus YBR229C, strain ROT2, hits give low values",0.0499 (active)
same,normalized growth,"locus YBR231C, strain swc5, hits give low values",0.99
same,normalized growth,"locus YBR279W, strain paf1, hits give low values",1.02
same,normalized growth,"locus YCL011C, strain gbp2, hits give low values",0.986
same,normalized growth,"locus YCL016C, strain dcc1, hits give low values",0.995
same,normalized growth,"locus YCL029C, strain bik1, hits give low values",0.0554 (active)
same,normalized growth,"locus YCL061C, strain MRC1, hits give low values",0.999
same,normalized growth,"locus YCL069W, strain vba3, hits give low values",1.02
same,normalized growth,"locus YCR088W, strain abp1, hits give low values",1.01
same,normalized growth,"locus YDL005C, strain med2, hits give low values",1.06
same,normalized growth,"locus YDL035C, strain GPR1, hits give low values",0.0509 (active)
same,normalized growth,"locus YDL040C, strain nat1, hits give low values",1.02
same,normalized growth,"locus YDL074C, strain BRE1, hits give low values",0.0891 (active)
same,normalized growth,"locus YDL101C, strain DUN1, hits give low values",0.0606 (active)
same,normalized growth,"locus YDL185W, strain tfp1, hits give low values",0.0577 (active)
same,normalized growth,"locus YDL192W, strain arf1, hits give low values",0.0632 (active)
same,normalized growth,"locus YDR001C, strain nth1, hits give low values",1.02
same,normalized growth,"locus YDR069C, strain doa4, hits give low values",1.03
same,normalized growth,"locus YDR101C, strain arx1, hits give low values",0.0567 (active)
same,normalized growth,"locus YDR137W, strain rgp1, hits give low values",0.509 (active)
same,normalized growth,"locus YDR150W, strain NUM1, hits give low values",0.0485 (active)
same,normalized growth,"locus YDR159W, strain sac3, hits give low values",0.84 (active)
same,normalized growth,"locus YDR162C, strain NBP2, hits give low values",0.0515 (active)
same,normalized growth,"locus YDR195W, strain ref2",0.61 (active)
same,normalized growth,"locus YDR297W, strain sur2, hits give low values",1.02
same,normalized growth,"locus YDR318W, strain mcm21, hits give low values",0.0561 (active)
same,normalized growth,"locus YDR334W, strain swr1, hits give low values",1.02
same,normalized growth,"locus YDR335W, strain msn5, hits give low values",0.907 (active)
same,normalized growth,"locus YDR388W, hits give low values",0.0552 (active)
same,normalized growth,"locus YDR392W, strain spt3, hits give low values",0.919
same,normalized growth,"locus YDR502C, strain sam2, hits give low values",0.0624 (active)
same,normalized growth,"locus YEL003W, strain gim4, hits give low values",1
same,normalized growth,"locus YEL037C, strain rad23, hits give low values",1.02
same,normalized growth,"locus YEL061C, strain CIN8 (second series), hits give low values",0.999
same,normalized growth,"locus YER015W, strain faa2, hits give low values",1.02
same,normalized growth,"locus YER016W, strain bim1, hits give low values",0.977
same,normalized growth,"locus YER110C, hits give low values",0.0702 (active)
same,normalized growth,"locus YER111C, strain swi4, hits give low values",0.642 (active)
same,normalized growth,"locus YER155C, strain BEM2 (second series), hits give low values",1.01
same,normalized growth,"locus YER155C, strain BEM2, hits give low values",0.0639 (active)
same,normalized growth,"locus YER167W, strain BCK2, hits give low values",0.0533 (active)
same,normalized growth,"locus YFR010W, strain ubp6, hits give low values",1.01
same,normalized growth,"locus YGL078C, strain dbp3, hits give low values",0.0574 (active)
same,normalized growth,"locus YGL086W, strain mad1, hits give low values",0.0591 (active)
same,normalized growth,"locus YGL167C, strain pmr1, hits give low values",0.749 (active)
same,normalized growth,"locus YGL173C, strain kem1, hits give low values",1
same,normalized growth,"locus YGL227W, strain vid30, hits give low values",1.03
same,normalized growth,"locus YGL240W, strain doc1, hits give low values",0.846 (active)
same,normalized growth,"locus YGL248W, strain PDE1, hits give low values",0.0484 (active)
same,normalized growth,"locus YGL253W, strain hxk2, hits give low values",1.02
same,normalized growth,"locus YGR078C, strain PAC10, hits give low values",0.0519 (active)
same,normalized growth,"locus YGR135W, strain pre9, hits give low values",0.0583 (active)
same,normalized growth,"locus YGR252W, strain gcn5, hits give low values",0.173 (active)
same,normalized growth,"locus YHR013C, strain ard1, hits give low values",1.03
same,normalized growth,"locus YHR027C, strain rpn1, hits give low values",1.02
same,normalized growth,"locus YHR030C, strain SLT2, hits give low values",0.0897 (active)
same,normalized growth,"locus YHR079C, strain IRE1 (second series), hits give low values",0.0526 (active)
same,normalized growth,"locus YHR079C, strain IRE1, hits give low values",0.12 (active)
same,normalized growth,"locus YHR094C, strain hxt1, hits give low values",0.0539 (active)
same,normalized growth,"locus YHR129C, strain ARP1, hits give low values",0.0547 (active)
same,normalized growth,"locus YHR142W, strain chs7, hits give low values",0.876
same,normalized growth,"locus YHR200W, strain rpn10, hits give low values",0.0577 (active)
same,normalized growth,"locus YIL066C, strain RNR3, hits give low values",0.0505 (active)
same,normalized growth,"locus YIL073C, strain SPO22, hits give low values",0.119 (active)
same,normalized growth,"locus YIL125W, strain kgd1, hits give low values",0.0532 (active)
same,normalized growth,"locus YIR030C, strain dcg1, hits give low values",0.054 (active)
same,normalized growth,"locus YJL092W, strain hpr5, hits give low values",1.01
same,normalized growth,"locus YJL095W, strain BCK1 (second series), hits give low values",1.01
same,normalized growth,"locus YJL095W, strain BCK1, hits give low values",0.059 (active) and 0.105 (active)
same,normalized growth,"locus YJL115W, strain asf1, hits give low values",1.03
same,normalized growth,"locus YJL129C, strain trk1, hits give low values",0.944
same,normalized growth,"locus YJL134W, strain LCB3, hits give low values",0.0488 (active)
same,normalized growth,"locus YJL154C, strain vps35, hits give low values",1.01
same,normalized growth,"locus YJL164C, strain tpk1, hits give low values",0.933
same,normalized growth,"locus YJL166W, strain qcr8, hits give low values",0.969
same,normalized growth,"locus YJL168C, strain set2, hits give low values",0.0534 (active)
same,normalized growth,"locus YJL187C, strain SWE1 (second series), hits give low values",0.0518 (active)
